Assay results as given in publication PMC5540273 (PLoS ONE, 2017).
“And” between values parts separate entries of the source, which are not always exact repeats. Equal entries are not always repeated. Where two headings read alike, the source gives them in different places.

Columns and labels:
CDK4-cyclinD3 = details: n = 1
CDK4 = details: n = 1
CDK5 = details: concentration: 1 μM, replicates: in singlicate; n = 1
CDK7 = details: concentration: 1 μM, replicates: in singlicate, n = 1
CDK8 = details: concentration: 1 μM, replicates: in singlicate, n = 1
CDK9 = details: concentration: 1 μM, replicates: in singlicate; n = 1
CDKL1 = details: concentration: 1 μM, replicates: in singlicate, n = 1
CDKL2 = details: concentration: 1 μM, replicates: in singlicate, n = 1
CDKL3 = details: concentration: 1 μM, replicates: in singlicate; n = 1
CDKL5 = details: concentration: 1 μM, replicates: in singlicate; n = 1
[1] = concentration: 1 μM, replicates: in singlicate
[2] = concentration: 1 μM, replicates: in singlicate, 1 µM
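Note: KINOMEscan kinase panel screen.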

| SMILES | %Inh (CDK4-cyclinD3; [1]) [%] | %Inh (CDK4; [1]) [%] | %Inh (CDK5) [%] | %Inh (CDK7) [%] | %Inh (CDK8) [%] | %Inh (CDK9) [%] | %Inh (CDKL1) [%] | %Inh (CDKL2) [%] | %Inh (CDKL3) [%] | %Inh (CDKL5) [%] | %Inh (CDK4-cyclinD3; 1 µM) [%] | %Inh (CDK4; 1 µM) [%] | %Inh (CDK4-cyclinD3; [2]) | %Inh (CDK4; [2]) | %Inh (CDK7; 1 µM) | %Inh (CDK8; 1 µM) | %Inh (CDKL1; 1 µM) | %Inh (CDKL2; 1 µM) |
| --- | --- | --- | --- | --- | --- | --- | --- | --- | --- | --- | --- | --- | --- | --- | --- | --- | --- | --- |
| c1ccc(-c2cc(-c3c[nH]nc3-c3ccccn3)ccn2)cc1 [GW576604] | 0 | 49 | 0 | 0 | 13 | 0 | 0 | 0 | 0 | 0 | – | – | – | – | – | – | – | – |
| O=C(Nc1n[nH]c2cc(-c3cccc(F)c3)ccc12)C1CC1 [SB-735464] | 7 | 44 | 3 | 0 | 0 | 0 | 6 | 57 | 28 | 4 | – | – | – | – | – | – | – | – |
| Nc1nc(-c2ccc3c(N)n[nH]c3c2)cc(N2CCCC2)n1 [GSK2227430] | 0 | 0 | 0 | 0 | 0 | 0 | 72 | 0 | 0 | 0 | – | – | – | – | – | – | – | – |
| O=C1Cc2cc(Nc3nc(NCc4cccc(S(=O)(=O)C(F)(F)F)c4)ncc3C(F)(F)F)ccc2N1 | 0 | 27 | 14 | 4 | 3 | 10 | 21 | 4 | 3 | 18 | – | – | – | – | – | – | – | – |
| O=C(NCCNc1ccnc(Nc2ccc(F)cc2)n1)Nc1ccccc1F [GSK1379880] | 3 | 28 | 0 | 0 | 0 | 0 | 0 | 15 | 0 | 0 | – | – | – | – | – | – | – | – |
| O=c1cc(N2CCOCC2)nc2n(Cc3cccc(Cl)c3Cl)c(C3CC3)nn12 [GSK2358994] | – | – | 7 | 5 | 0 | 0 | 20 | 0 | 0 | 0 | 0 | 0 | – | – | – | – | – | – |
| CN1c2ccc(NCc3ccc(F)cc3)cc2-c2c(cnn2C)S1(=O)=O | 0 | 0 | 6 | 0 | 62 | 15 | 20 | 19 | 0 | 0 | – | – | – | – | – | – | – | – |
| Cc1ccc(NC(=O)c2ccnc(N3CCN(C)CC3)c2)cc1-c1ccc(C(=O)NCC2CC2)cc1 [GW775604] | 0 | 2 | 0 | 0 | 0 | 0 | 0 | 0 | 5 | 0 | – | – | – | – | – | – | – | – |
| N#Cc1ccc(-c2cc(-c3c[nH]nc3-c3ccccn3)ccn2)cc1 [GW693028] | 2 | 11 | 0 | 0 | 23 | 0 | 8 | 13 | 0 | 0 | – | – | – | – | – | – | – | – |
| CCc1nc(-c2cccc(C)c2)c(-c2ccnc(NCc3ccccc3)c2)s1 | 0 | 0 | 0 | 0 | 0 | 1 | 13 | 0 | 2 | 0 | – | – | – | – | – | – | – | – |
| CCCCCc1nc2c(N)ncnc2n1CCCCC [SKF-97255] | 0 | 13 | 0 | 2 | 8 | 0 | 26 | 0 | 16 | 7 | – | – | – | – | – | – | – | – |
| CC(C)(CN)c1nc(-c2ccc(Cl)c(O)c2)c(-c2ccncc2)[nH]1.O=C(O)C(F)(F)F [SB-477794] | – | – | 0 | – | – | 0 | – | – | 0 | 0 | – | – | 32% and 0% | 39% and 51% | 0% and 14% | 59% and 64% | 3% and 10% | 14% and 0% |
| CC(C)(C)n1cnc2c(N)ncnc21 [SKF-97359] | 0 | 0 | 0 | 0 | 66 | 0 | 0 | 28 | 0 | 0 | – | – | – | – | – | – | – | – |
| Cn1ccc2ncnc(Oc3ccc(NC(=O)Nc4ccncc4)c(Cl)c3)c21 | 0 | 0 | 0 | 0 | 0 | 0 | 0 | 0 | 0 | 49 | – | – | – | – | – | – | – | – |
| Cc1nnc(-c2ccc3ncc(-c4ccc(S(C)=O)cc4)n3c2)o1 (stereo not shown) | 0 | 0 | 0 | 0 | 13 | 0 | 0 | 4 | 2 | 10 | – | – | – | – | – | – | – | – |
| COc1ccc(Nc2nccc(N3CCC(NC(=O)Nc4cc(C)ccc4C)C3)n2)cc1 (stereo not shown) [GSK1379741] | 0 | 0 | 0 | 0 | 11 | 0 | 0 | 44 | 0 | 5 | – | – | – | – | – | – | – | – |

| SMILES | %Inh (CDK4-cyclinD3; [1]) [%] | %Inh (CDK4; [1]) [%] | %Inh (CDK5) [%] | %Inh (CDK7) [%] | %Inh (CDK8) [%] | %Inh (CDK9) [%] | %Inh (CDKL1) [%] | %Inh (CDKL2) [%] | %Inh (CDKL3) [%] | %Inh (CDKL5) [%] | %Inh (CDK4-cyclinD3; 1 µM) [%] | %Inh (CDK4; 1 µM) [%] | %Inh (CDK4-cyclinD3; [2]) | %Inh (CDK4; [2]) | %Inh (CDK7; 1 µM) | %Inh (CDK8; 1 µM) | %Inh (CDKL1; 1 µM) | %Inh (CDKL2; 1 µM) |
| --- | --- | --- | --- | --- | --- | --- | --- | --- | --- | --- | --- | --- | --- | --- | --- | --- | --- | --- |
| NS(=O)(=O)c1cccc(-c2ccc3ncc(N4CCOCC4)nc3c2)c1 [GSK1535721] | 0 | 12 | 0 | 20 | 31 | 3 | 15 | 0 | 0 | 0 | – | – | – | – | – | – | – | – |
| C[C@@H](Oc1cc(-n2cnc3ccc(NC(=O)NC(C)(C)C)cc32)sc1C(N)=O)c1ccccc1Cl [GSK346294] | 1 | 34 | 0 | 0 | 45 | 0 | 14 | 5 | 0 | 0 | – | – | – | – | – | – | – | – |
| O=C(Nc1cccc(-c2nn3ncccc3c2-c2ccnc(Nc3cccc(C(F)(F)F)c3)n2)c1)c1c(F)cccc1F [GSK299495] | 9 | 18 | 0 | 0 | 24 | 0 | 0 | 14 | 0 | 0 | – | – | – | – | – | – | – | – |
| CCc1ccnc(/C=C/c2n[nH]c3cc(Sc4ccccc4C(=O)NC)ccc23)c1 | 0 | 0 | 1 | 0 | 0 | 10 | 3 | 0 | 2 | 12 | – | – | – | – | – | – | – | – |
| COCCNC(=O)c1ccc(-c2cc(C(=O)NC3CC3)cc(F)c2C)cc1 [GW868318] | 0 | 21 | 11 | 25 | 0 | 0 | 19 | 28 | 27 | 26 | – | – | – | – | – | – | – | – |
| COc1cc2c(cc1OC[C@@H](O)CO)ncc1c3ccc(C#N)cc3[nH]c21 | 0 | 4 | 17 | 99.5 | 15 | 0 | 12 | 0 | 8 | 0 | – | – | – | – | – | – | – | – |
| Cc1cn2c(=O)cc(N3CCOCC3)nc2n1Cc1cccc(Cl)c1Cl [GSK2334006] | 0 | 3 | 2 | 0 | 15 | 0 | 0 | 3 | 0 | 2 | – | – | – | – | – | – | – | – |
| c1ccc(-c2n[nH]cc2-c2ccnc3ccccc23)nc1 [GW271431] | 0 | 0 | 0 | 0 | 5 | 0 | 7 | 5 | 0 | 6 | – | – | – | – | – | – | – | – |
| CN(C(=O)c1ccc(-c2cc(-c3c[nH]nc3-c3ccccn3)ccn2)cc1)C1CCOCC1 [GW810083] | 0 | 15 | 0 | 9 | 45 | 0 | 21 | 0 | 47 | 0 | – | – | – | – | – | – | – | – |
| Nc1nccc(-c2c(-c3ccc(F)cc3)ncn2C2CCN(CC(F)(F)F)CC2)n1 [SB-236560] | 97.9 | 52 | 0 | 10 | 70 | 0 | 18 | 11 | 0 | 0 | – | – | – | – | – | – | – | – |
| CN1c2ccc(CNc3ccc(F)cc3)cc2-c2c(cnn2C)S1(=O)=O | 0 | 0 | 0 | 0 | 0 | 0 | 9 | 0 | 0 | 0 | – | – | – | – | – | – | – | – |
| NCC(NC(=O)c1cc(-c2cn[nH]c2)c(-c2ccnc3[nH]ccc23)s1)c1ccccc1.O=C(O)C(F)(F)F.O=C(O)C(F)(F)F (stereo not shown) [GSK1325775] | 41 | 0 | 0 | 93.7 | 33 | 64 | 34 | 53 | 68 | 48 | – | – | – | – | – | – | – | – |
| Cc1c2ccc(N(C)c3ccnc(Nc4cccc(S(N)(=O)=O)c4)n3)cc2nn1Cc1ccccc1.Cl.Cl [GW787226] | 0 | 2 | 0 | 3 | 0 | 3 | 0 | 39 | 10 | 0 | – | – | – | – | – | – | – | – |
| CC(C)Oc1ccc2c(-c3ccnc(Nc4ccc(N5CCN(C)CC5)cc4)n3)cnn2n1 [GW696155] | 97.8 | 58 | 0 | 99.8 | 8 | 21 | 34 | 99.6 | 92 | 43 | – | – | – | – | – | – | – | – |
| COc1ccc(Nc2nccc(N3CCC(NC(=O)Nc4cccc(C(C)=O)c4)C3)n2)cc1 (stereo not shown) [GSK1379731] | 0 | 8 | 0 | 0 | 61 | 0 | 1 | 43 | 0 | 0 | – | – | – | – | – | – | – | – |
